Compounds with a hit are over-represented: about 2.6% of the library has one in this group of screens.
Cruzain inh Det: cruzain (T. cruzi) inhibition with detergent | P25779 | Potency, µM, inactives show max response, negative = inhibition, hits mostly inhibitors | 200,000 tested, 0.43% active | purified cruzain, Z-FR-AMC fluorescence, 0.01% Triton;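 further: plate controls were neutral wells for no effect and buffer without enzyme for full effect; nearly all actives have a fitted effect of over 40% in size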
Target sequence (P25779 123-467 limits assumed): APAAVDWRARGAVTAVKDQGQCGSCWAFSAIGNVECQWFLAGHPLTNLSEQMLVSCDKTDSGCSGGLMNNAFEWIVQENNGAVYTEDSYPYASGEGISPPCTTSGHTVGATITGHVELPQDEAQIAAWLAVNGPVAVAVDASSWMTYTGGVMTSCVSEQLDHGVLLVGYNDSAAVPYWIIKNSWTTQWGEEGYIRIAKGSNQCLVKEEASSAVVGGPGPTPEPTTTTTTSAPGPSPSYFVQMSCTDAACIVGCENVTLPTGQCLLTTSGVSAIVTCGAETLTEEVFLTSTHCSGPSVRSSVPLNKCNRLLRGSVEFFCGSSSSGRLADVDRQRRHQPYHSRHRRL
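Z-FR-AMC hydrolysis (2 uM substrate) by cruzain (1.5 nM) monitored kinetically at ex 360/em 450 nm after 15 min room-temperature compound exposure; 0.01% Triton X-100, pH 5.5, 5 mM DTT.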
Cruzain noTriton: blocks cruzain activity in detergent-free assay; P25779; purified cruzain, Z-FR-AMC fluorescence, no detergent; Potency, µM, without a hit: max response, negative = inhibition, actives largely listed as inhibitors; 200,000 tested, 2.3% active;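 further: plate controls were enzyme without inhibitor for no effect and buffer without enzyme for full effect; nearly all actives have a fitted effect of over 40% in size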
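Detergent-free condition (0.00005% Triton X-100) in acetate buffer pH 5.5 with DTT. 1.5 nM enzyme and compound were pre-mixed 15 min, then 2 uM Z-FR-AMC substrate added; reaction progress from fluorescence change between first and third reads (60 s).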
The depositor's hits bear a star; ? = inconclusive. The call rests on the fitted dose curve; in most records, active means well fitted curve in the direction sought with a large enough effect; inconclusive means small, poorly fitted or top-dose-only effect, or another doubt; inactive means no such curve, though single readings can be large; an effect the other way counts as inactive or inconclusive. Potency means the concentration at half of the fitted maximal effect.

SMILES | Cruzain inh Det | Cruzain noTriton
O=C(c1ccc2c(c1)N(Cc1ccc(Cl)cc1)C(=O)c1ccccc1S2(=O)=O)N1CCCC1 | -2.2% | ?
Cc1cc(C=C(C#N)C#N)c(C)n1-c1ccccc1 | -0.5% | -0.6%
CNC(=S)N/N=C/c1cn(CCOc2cccc(OC)c2)c2ccccc12 | -26.6% | 25.1µM*
COc1ccccc1CNC(=O)Cn1c(-c2ccc(F)cc2)cc(C(C)=O)c1C | 0.2% | -19.0%
CC1=C(c2ccc(C)c(C)c2)S(=O)(=O)N=C1N1CCC(C(=O)NCCc2ccc(Cl)cc2)CC1 | -10.9% | ?
CCc1nn(C(CC)C(=O)NCc2ccc(OC)c(OC)c2)c(=O)c2cc3oc(C)cc3n12 (configuration not stated) | -4.1% | 12.2%
COc1cc(C)c(C)cc1S(=O)(=O)Nc1cccc(-c2ccc(N3CCOCC3)nn2)c1 | -4.8% | ?
CC[C@@H]1C(c2ccc(F)cc2)=NN(c2ccc(Br)cc2)[C@H]1C(=O)N1CCOC1=O | -5.8% | ?
CCOC(=O)CSc1nc2c(sc3ccccc32)c(=O)n1CCO | -4.1% | 24.7%
CCOc1ncccc1C(=O)OCC(=O)Nc1ccc(-c2nc3ccc(C)cc3s2)cc1 | -4.5% | -2.6%
NC(=O)c1c(N)sc2c1CCCC2 | -21.9% | 20µM*
O=S(=O)(O)c1cc(S(=O)(=O)O)c2c(N=Nc3cccc4ccccc34)c(O)ccc2c1 | 2.7% | 22.0%
O=C(CCC1N=C2c3ccccc3N=C(SCc3ccc(Cl)cc3)N2C1=O)NCc1cccs1 (configuration not stated) | -3.6% | 13.2%
COc1ccccc1C(=O)NCC(=O)OC(C)C(=O)NC(=O)NC1CCCCC1 (configuration not stated) | 8.91µM* | 10µM*
O=C(Nc1cccc(-c2nc3ccccc3o2)c1)c1cc([N+](=O)[O-])ccc1N1CCOCC1 | -3.7% | ?
COC(=O)c1ccc(NC(=O)CSc2nnc(COc3ccc4c(c3)CCCC4)o2)cc1 | 5.4% | 10µM*
COc1ccccc1CCNC(=O)c1ccc2c(c1)c(C)c(C)n2Cc1ccc(Cl)cc1 | 3.0% | 12.6µM*
O=C(NCCSc1c(-c2ccc(Br)cc2)[nH]c2ccccc12)c1ccc(S(=O)(=O)N2CCOCC2)cc1 | -2.0% | ?
O=C1/C(=C/c2c[nH]c3ccccc23)CCC/C1=C\c1c[nH]c2ccccc12 | -4.4% | 25.1µM*
Cc1cc(OCc2ccc([N+](=O)[O-])cc2)c2c3c(c(=O)oc2c1)CCCC3 | -1.1% | 12.6µM*
Cc1c(Cl)cccc1NC(=O)CSc1ccc(-c2ccccn2)nn1 | -0.5% | -3.9%
CCOc1ccccc1-n1c(SCC(=O)Nc2ccc(CC)cc2)nc2n[nH]c(C)c2c1=N | 0.9% | 6.31µM*
Cc1onc(-c2ccccc2Cl)c1C(=O)OCC(=O)c1ccc2c(c1)OCCO2 | -2.9% | 25.1µM*
O=C(Nc1ccc(-c2cc(C(F)(F)F)nn2-c2ccccc2)cc1)c1cccc(F)c1 | -6.1% | 20µM*
N#Cc1c(NC(=O)CSc2ncnc3sccc23)oc(-c2ccco2)c1-c1ccco1 | -11.6% | 25.1µM*
SMILES | Cruzain inh Det | Cruzain noTriton
O=C(/C=C\c1ccc2c(c1)OCO2)Nc1c2c(nn1-c1ccc(Cl)cc1)CSC2 | -4.8% | 25.1µM*
CC(=O)Nc1ccc(C(=O)Nc2ccc3c(c2)N(C2CCCC2)C(=O)c2ccccc2S3)cc1 | -4.2% | -28.5%
COc1ccc(N(CC(O)Cn2c3ccccc3c3ccccc32)S(=O)(=O)c2ccccc2)cc1 (configuration not stated) | 33.0% | 15.8µM*
CCCN(C(=O)Cn1nc(Cc2cccnc2)c2ccccc2c1=O)c1ccc(C(C)C)cc1 | 0.6% | ?
CCOc1ccccc1NC(=O)C1=C(C)Nc2ncnn2C1c1cccs1 (configuration not stated) | -0.8% | 0.6%
Cc1cc(C)c(CSc2nnc(C)n3c2cc2occc23)c(C)c1 | -7.1% | ?
CCCOC(=O)c1c(NC(=O)C2c3ccccc3Oc3ccccc32)sc2c1CCC(C)C2 (configuration not stated) | -2.2% | 20µM*
CCc1ccc(NC(=O)C2CCCN2S(=O)(=O)c2ccc3c(c2)CCCC(=O)N3)cc1 (configuration not stated) | -0.9% | -2.5%
COc1ccc(C(=O)/C=C/c2cn(CC(O)CN3CCc4ccccc43)c3ccccc23)cc1OC (configuration not stated) | -4.6% | -25.7%
CCOc1ccc(-c2cn3c(n2)sc2cc(C(=O)NCCCN4CCCCC4)ccc23)cc1 | -1.6% | 3.98µM*
O=C(CSc1nc2ccccc2s1)Nc1ccc2c(c1)oc1ccccc12 | -1.7% | 15.8µM*
CCOC(=O)CSCC(=O)N1N=C(c2cccs2)CC1c1ccc(F)cc1 (configuration not stated) | -9.0% | 6.5%
COc1ccc(COc2cc(-c3cccc(OC)c3)nc3ccc(NC(=O)c4ccc(C)cc4)cc23)cc1 | 3.2% | 7.94µM*
CCn1c(CNC(=O)c2ccc(OC)cc2)nnc1SCC(=O)Nc1ccccc1 | -0.1% | -8.1%
CCOC(=O)C1=NN(c2ccccc2)C2(S1)SC(C(C)=O)=C(C)N2c1ccccc1 (configuration not stated) | -3.4% | 9.9%
COc1ccc(NC(=O)c2ccc3c(c2)N(Cc2cccc(Cl)c2)C(=O)c2ccccc2S3=O)cc1Cl (configuration not stated) | -5.5% | ?
Cc1ccc(CCNC(=O)CCSCc2ccc(Cl)cc2)cc1 | 1.1% | 0.1%
COc1ccc(COc2cc(-c3cccc(OC)c3)nc3ccc(N)cc23)cc1 | 0.1% | ?
Cc1ccc(NC(=O)NCc2ccc3c(c2)CCN3C(=O)c2ccccc2)c(Cl)c1 | -4.3% | -22.5%
CCCCCn1c(N)c(C(=O)NCc2cccs2)c2nc3ccccc3nc21 | 0.2% | 4.1%
CCc1nc2sc3ccccc3c(=O)c2c(=O)n1Cc1ccco1 | -13.8% | -28.0%
Cc1ccc(Cl)cc1N1CCN(C(=O)CCC(=O)Nc2ccc3nc(N4CCC(C)CC4)cc(C)c3c2)CC1 | -1.6% | 9.2%
CC(C)C(=O)N1c2nc(C(C)C)nn2C2(CCCCC2)[C@@H]2CCCC[C@@H]21 | -1.5% | -29.2%
Cc1ccccc1CS(=O)(=O)c1nnc([C@H](CC(C)C)NC(=O)OC(C)(C)C)o1 | 12.6µM* | 25.1µM*
COc1ccc2cc3cc(C(=O)NCCN4CCN(Cc5ccccc5)CC4)oc3nc2c1 | ? | -29.9%
SMILES | Cruzain inh Det | Cruzain noTriton
Cc1cc(C(=O)NCCc2ccc(Cl)cc2)c2c(C)nn(-c3ccccc3)c2n1 | -0.4% | 17.8%
O=C1/C(=C\c2ccc(-c3ccccc3Cl)o2)SC(=S)N1CC1CCCO1 (configuration not stated) | -4.1% | 15.8µM*
Cc1cc(C(=O)Cn2nc(C(=O)O)c3ccccc3c2=O)c(C)n1-c1ccc(F)cc1 | -8.6% | 25.1µM*
O=C(Nc1ccccc1)N(CCc1nc2ccccc2[nH]1)C1CCCC1 | 0.3% | -5.8%
CCCCOC(=O)CCN1C(=O)/C(=C2\SC(=S)N(CCC(=O)OCCCC)C2=O)SC1=S | -19.8% | 12.6µM*
N#Cc1c(N)sc(=S)c2c1CCN(Cc1ccccc1)C2 | 28.2µM* | 12.6µM*
COc1cccc(CNC(=O)CCCCCn2c(=O)[nH]c3cc(OC)c(OC)cc3c2=O)c1 | 1.9% | 22.6%
c1ccc2sc(N3CCN(Cc4ccc5c(c4)OCO5)CC3)nc2c1 | 0.4% | 2.6%
Cc1oc(-c2ccc(C(=O)NCc3ccc(Cl)cc3)cc2)nc1CS(=O)(=O)c1ccccc1 | -4.4% | 25.1µM*

Assay outcomes deposited in PubChem BioAssay by National Center for Advancing Translational Sciences (NCATS).
